Pf growth 96h: P. falciparum growth inhibition at 96 hour, primary screen for plastid delayed-death inhibitors | 320,000 compounds, 6.9% hits | Potency, µM (series often up to 28.7 µM), for inactives: at the top dose activity change, negative = inhibition, hits mostly inhibitors | P. falciparum luciferase reporter growth, 96 h | AID 504834
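Two-generation exposure (96 h) targets delayed-death phenotype. Reporter parasites carrying integrated firefly luciferase, in red cells at 2% hematocrit and 0.05% parasitemia final, kept at 37 C, 5% CO2; luminescence loss indicates inhibition.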
AMA1 RON2 block: AMA1-RON2 (P. falciparum) interaction inhibition; AlphaScreen AMA1-biotinylated RON2 peptide binding; Potency, µM (series often up to 58.2 µM), for the others: at the top dose activity change, negative = inhibition, usual class: inhibitors; 360,000 compounds, 0.2% hits; AID 720542;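 note: 0% = vehicle wells and -100% = peptide control; nearly all actives have a fitted effect of over 45% in size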
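AMA1 (3D7) with his tag at 25 nM final met compounds first, then biotinylated RON2 peptide at 25 nM; detection used donor plus acceptor beads, 10 µg/mL apiece, read by AlphaScreen after 30 min at room temperature.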
Pf growth 48h: inhibits P. falciparum growth in the first generation, 48 h. P. falciparum luciferase growth in erythrocytes, 48 h. Potency, µM (series often up to 28.7 µM), for the others: at the highest dose activity change, negative = inhibition, hits mostly inhibitors. 310,000 compounds, 5.9% hits. AID 504832
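A one-generation exposure of luciferase-tagged malaria parasites in RPMI 1640/Albumax erythrocyte culture, 37 C and 5% CO2. Inhibition is inferred from decreased luminescence after adding detection reagent.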
Vaccinia Venus: vaccinia inhibition (Venus reporter); 330,000 compounds, 0.46% hits; Vaccinia virus Venus reporter expression, fluorescence; Potency, µM (titrated, usually from 36.5 µM), inactives show at the highest dose activity change, negative = inhibition, most hits filed as inhibitors; calls by dose curve; tested in A549 cells; note: nearly all actives have a fitted effect of over 30% in size
Vaccinia mCherry: inhibitors of vaccinia virus infection (mCherry reporter signal); 310,000 compounds, 0.63% hits; AID 720579; Potency, µM (series often up to 36.5 µM), without a hit: at the highest dose activity change, negative = inhibition, usual class: inhibitors; Vaccinia virus mCherry reporter infection, fluorescence; calls by dose curve; tested in A549 cells; note: nearly all actives have a fitted effect of over 35% in size
An asterisk follows results filed as active; i = inactive; u = inconclusive; x = no result shown; [ ] = another dose, or the depositor's remark. A selection: hits, their analogues and other compounds. The true share with any hit is near 8.7%. Unless noted, calls come from the whole dose curve; as a rule, active = well fitted curve in the direction sought with a large enough effect; inconclusive = small, poorly fitted or top-dose-only effect, or another doubt; inactive = no such curve, though single readings can be large; an effect the other way counts as inactive or inconclusive. Unless noted, % is set by controls: 0 for no effect and ±100 for the full control effect; potency is the fitted concentration of half-maximal effect.

SMILES	Pf growth 96h	AMA1 RON2 block	Pf growth 48h	Vaccinia Venus	Vaccinia mCherry
Cc1nn(CC(=O)NCc2ccccc2Cl)c(=O)c2cccn12	x	x	x	-10%	-12%
O=C(Nc1ccc(Cl)cc1Cl)c1cnn2c1NC(=C1CC1)C=C2C(F)F	x	x	x	-11%	-12%
O=C(/C=C/c1ccccc1)Nc1nc2n(n1)C(c1ccc(F)cc1)C=C(c1ccccc1)N2 (stereo not given)	x	x	x	-7%	-8%
CC1CC(C)CN(CCCNC(=O)CCNC(=O)Cn2ccc3ccccc3c2=O)C1 (stereo not given)	5.2µM*	-6%	x	x	x
Cc1ccc(CNC(=O)C2CCCN(c3nn4cc(-c5ccc(C)cc5)nc4s3)C2)cc1 (stereo not given)	x	x	x	-10%	-9%
COc1ccc(C(=O)Nc2ccc(C)cn2)cc1S(=O)(=O)N1CCCc2ccccc21	u	0%	12µM*	-19%	-11%
CCOC(=O)C1(CCCc2ccccc2)CCN(C(=O)CSC)CC1	u	-4%	129%	-14%	0%
Cc1ccc(N(CC(=O)N2CCc3ccccc32)C2=NC(=O)CS2)cc1	9.3µM*	3%	x	8%	i
COc1ccc(NC(=O)c2cc(C(C)=O)n3ccccc23)cc1	x	x	x	-3%	5%
COc1ccc(-c2c(-c3ccc(O)cc3O)n[nH]c2C)cc1OC	u	31%	x	x	x
CC[N+](C)(C)CCN(Cc1ccc(Cl)cc1)c1ccccn1	2.6µM*	-2%	x	-18%	-17%
O=C(c1cccc(Cl)c1)N1CCC(=O)N(C(COCc2cccc(Cl)c2)Cc2ccccc2)CC1 (stereo not given)	13µM*	-5%	u	-28%	0%
O=C(Nc1cccc(-c2csc(-c3ccccc3)n2)c1)c1cccs1	0.33µM*	3%	x	u	u
CCOC(=O)c1c(NC(=O)COc2ccccc2OCC)sc2c1CC(C)(C)NC2(C)C	12µM*	-7%	u	u	u
Cc1cc[n+]2cc(-c3cccc([N+](=O)[O-])c3)c(-c3cccc([N+](=O)[O-])c3)cc2c1	0.15µM*	-6%	0.83µM*	-15%	-19%
CCOC(=O)Cc1csc(NC(=O)CSc2ncnc3c2cnn3-c2ccccc2Cl)n1	x	-5%	7.4µM*	-27%	x
CCn1cc(C(=O)NCCCN2CCCC(C)C2)c(=O)c2cc(S(=O)(=O)N(C)C3CCCCC3)ccc21 (stereo not given)	12µM*	2%	u	-9%	-22%
CNC(=O)C1CCN(Cc2cc3ccccc3n2Cc2cccc(C)c2)CC1	x	x	x	-6%	-7%
O=C(Nc1ccc2c(c1)OCCO2)C1CCN(C(=O)c2ccccc2)CC1	u	2%	43%	-8%	i
O=C1N(c2ccccc2)CCN1c1ccccc1	10µM*	2%	322%	x	x
Cc1cccc(NC(=O)c2cccc(NC(=O)c3ccccc3)c2)n1	13µM*	0%	0%	-11%	7%
CN(C)c1ccc(CNC(=O)CN2C(=O)c3cccnc3Oc3ccc(Cl)cc32)cc1	x	x	x	-2%	3%
COc1ccc(NC(=O)CSc2nc3[nH]c(=O)cc(O)c3s2)c(OC)c1	1%	0%	10µM*	-2%	-16%
CCOC(=O)N1CCC(NS(=O)(=O)c2cc3c(cc2Cl)NC(=O)CO3)CC1	0.21µM*	0%	u	u	-13%
CCn1c(-c2cccnc2)n[nH]c1=S	19%	-12%	u	-6%	i
SMILES	Pf growth 96h	AMA1 RON2 block	Pf growth 48h	Vaccinia Venus	Vaccinia mCherry
COC(=O)c1cccc(NC(=O)c2cccc(-n3cnnn3)c2)c1	x	11%	x	-23%	i
Cc1cc(O)c(-c2cc(C(=O)Nc3ccc(S(=O)(=O)N4CCOCC4)cc3)[nH]n2)cc1C	i	82%	1.9µM*	x	x
CS(=O)(=O)c1cnc(-c2ccccc2)nc1Oc1ccc(F)cc1	u	-6%	13µM*	7%	x
C=C(NCc1ccccc1)c1ccccc1O	-14%	x	-9%	x	x
CN(C)CCCN(C(=O)c1ccc2c(c1)OCCO2)c1nc2ccccc2s1	x	x	x	-9%[7.34 µM]	-12%[7.34 µM]
CCN(CC)S(=O)(=O)c1ccc(N2CCCC2)c(NC(=O)c2ccccc2OC)c1	10µM*	-7%	u	x	x
CCC(=O)N1CCc2cc(Br)cc(S(=O)(=O)N3CCCCC3CC)c21 (stereo not given)	u	-1%	1µM*	-7%	-12%
Cc1ccc(C(=O)Nc2cccnc2)cc1S(=O)(=O)N1CCCC1	u	-1%	u	-10%	i
CC1CN(Cc2cccn2-c2cccnc2)Cc2cc(Cl)ccc2O1 (stereo not given)	x	x	x	2%	-10%
CCOc1ccc(S(=O)(=O)NCc2ccccn2)c(C)c1C	10µM*	11%	u	-13%	i
O=C(CSc1nc2ccccc2nc1Cc1ccccc1)Nc1ccc2c(c1)OCO2	x	x	x	-22%	-27%
COc1ccc(NC(=O)CSc2nc(-c3ccccc3)nc3c2Cc2c(CO)cnc(C)c2O3)cc1Cl	x	x	x	-1%	-3%
CCSc1nnc(NC(=O)c2c(-c3ccccc3Cl)noc2C)s1	5.9µM*	-9%	x	-8%	i
Cc1ccc(-n2ncc(C(=O)NCC3CCN(C4CCCC4)C3)c2C2CCN(C(=O)OC(C)(C)C)CC2)cc1 (stereo not given)	u	0%	u	-18%[7.34 µM]	0%[7.34 µM]
CCN(CC)C(=O)CC(c1ccc2c(c1)OCO2)c1c(OC)cc(OC)c2ccc(=O)oc12 (stereo not given)	10µM*	-7%	8.3µM*	-14%	-12%
COc1cccc(CNC(=O)c2nn(-c3ccccc3Cl)nc2CO)c1	x	x	x	-4%	-3%
CC(C)c1cnc2c(c1SCC(=O)Nc1cccc(F)c1)c(=O)n(C)c(=O)n2C	x	x	x	-17%	-11%
O=C(Cn1c(=O)n(-c2ccc(Cl)cc2)c(=O)c2oc3ccccc3c21)Nc1ccccc1	x	x	x	-9%	-12%
Brc1ccccc1C1=Nn2c(nnc2-c2ccco2)SC1	0%	3%	2%	-12%	i
Cc1ccccc1/C=C/c1cc[n+](C)cc1	u	-3%	5.2µM*	x	x
Cc1c(C(=O)N2CCC(C)CC2)c(S(=O)(=O)Nc2cccc(C(F)(F)F)c2)c(C)n1C	x	x	x	-19%	-22%
Cc1ccc(-n2nnnc2SCC(=O)N2CCc3ccccc3C2)cc1	1%	-7%	-12%	-11%	-1%
Cc1cc(NC(=O)c2ccc(COc3ccc(Cl)c(C)c3)o2)no1	9.3µM*	3%	-9%	-5%	-14%
CCN(C(=O)Cn1cc(C(=O)c2ccc(F)cc2)c(=O)c2ccc(C)nc21)c1cccc(C)c1	x	x	x	-10%	-9%
O=C(/C=C/c1ccc(S(=O)(=O)N2CCOCC2)cc1)NC(=S)Nc1ccc(N2CCOCC2)cc1	u	-13%	-13%	-11%	-18%
